In PubChem BioAssay (NCATS):
Records with an inconclusive call do not appear. Entries that show only a call come without a potency. Unmarked numbers belong to inactive results. Active and inactive are the calls of the source. Calls come from the whole dose curve; as a rule, active = well fitted cell-killing curve with a large enough effect; inconclusive = small, poorly fitted or top-dose-only effect, or effect the other way; inactive = no such curve, though single readings can be large or run the other way.
Potency is the fitted concentration of half-maximal effect.

Assay: Viability qHTS for spleen associated tyrosine kinase inhibitor (SYKi) naive MV4-11 cells (AID 1963823); note: nearly all actives have a fitted effect of over 40% in size
Settings: MV4-11 AML viability, CellTiter-Glo luminescence, 72 h; series mostly up to 45 µM
In short: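 qHTS, SYK inhibitor-naive MV4-11; 500 cells/well; 72 hr compound exposure, 37 C; CellTiter-Glo added, 10 min RT; luminescence read.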
For CC(=O)N[C@H]1[C@H](O[C@H]2CC[C@@]3(C)C(CC[C@]4(C)C3CC=C3C5CC(C)(C)CC[C@]5(C(=O)O)C(O)C[C@]34C)C2(C)C)O[C@H](CO[C@@H]2O[C@H](C)[C@H](O)[C@H](O)[C@H]2O[C@@H]2OC[C@@H](O)[C@H](O)[C@H]2O)[C@@H](O)[C@@H]1O (stereo partly specified), the Potency was 3.48 µM (active).
For C=C1C[C@]23C[C@H]1CC[C@H]2[C@@]12CC[C@H](O)[C@@](C)(C(=O)O1)[C@H]2[C@@H]3C(=O)O, the Potency was “inactive”.
With O=C(O)c1ccc(N2C(=O)/C(=C/c3ccc(-c4ccc([N+](=O)[O-])cc4)o3)C=C2c2ccccc2)cc1 the Potency was “inactive”.
With CCn1cc(NC(=S)Nc2cc(Cl)ccc2OC)c(C(N)=O)n1 the Potency was “inactive”.
In the case of CC(C)C[C@H](CC(=O)NO)C(=O)N[C@@H](Cc1ccc2ccccc2c1)C(=O)N[C@@H](C)C(=O)NCCN, the Potency is reported as “inactive”.
With CCC(C)C(=O)O[C@H]1[C@@H](OC(=O)c2ccoc2)C[C@](C)(O)[C@]23OC(C)(C)[C@H](C[C@H](OC(=O)c4ccoc4)[C@]12COC(C)=O)[C@H]3OC(C)=O (stereo partly specified) the Potency was “inactive”.
In the case of COc1cccc2cc3c(c(O[C@@H]4O[C@H](CO[C@@H]5O[C@H](CO)[C@@H](O)[C@H](O)[C@H]5O)[C@@H](O)[C@H](O)[C@H]4O)c12)C(C)OC3=O (stereo partly specified), the Potency is reported as “inactive”.
For C/C=C(/C)C(=O)OC1C2OC2C2(CO2)C2C3OC(=O)C(C)C3CCC12C (stereo unspecified), the Potency was “inactive”.
With CC(=O)OC1CC(C(C)(C)O)OC2CCC3(C)OC4=C(C(=O)C=C5C(C)C(OC(C)=O)C6(C)C(C)OC546)C(O)C3C12C (stereo unspecified) the Potency was “inactive”.
With C=C1C[C@]23C[C@H]1CC[C@H]2[C@]1(C)CC[C@H](O)[C@@](C)(C(=O)O)[C@H]1[C@@H]3C(=O)O the Potency was “inactive”.
For CC[C@H](C)/C=C(C)/C=C/C1=CC2=C(Cl)C(=O)[C@](C)(O)[C@H](OC(C)=O)[C@H]2CO1, the Potency was 12.8 µM (active).
For Cc1ccc(OC[C@H](O)[C@H](C)NC(C)C)c2c1CCC2, the Potency was “inactive”.
With O=C(O)CC(CCc1ccccc1)OC1OC(CO)C(O)C(O)C1O (stereo unspecified) the Potency was “inactive”.
With CC1(CO)CC2C(O)C3=C(CC(C)(O)C2C1)C(=O)OC3 (stereo unspecified) the Potency was “inactive”.
In the case of O=C(NCCN1CCCC1)c1cc(-c2ccc(CN3CCOCC3)cc2)nc2ccc(F)cc12, the Potency is reported as “inactive”.
For C[C@@H]1C[C@H]2OC(=O)[C@@]3(C)CCC[C@](C)(C23)[C@@]1(O)CCC1=CC(=O)OC1O (stereo partly specified), the Potency was “inactive”.
C=C1CCC2(OC1)OC1CC3C4CC=C5CC(O)CC(O[C@@H]6OC[C@H](OC(=O)C(O)C(C)CC)[C@H](O)[C@H]6O[C@@H]6O[C@@H](C)[C@H](O)[C@@H](O)[C@H]6O)C5(C)C4CCC3(C)C1C2C (stereo partly specified) gave a viability (% of control) of 76.1% [at 9.25 µM].
In the case of CCOc1ncc(S(=O)(=O)N2CCN(CC)CC2)cc1-c1nc2c(CC)n(CCOC)nc2c(=O)[nH]1, the Potency is reported as “inactive”.
For NC(=O)[C@H](O[C@@H]1O[C@H](CO)[C@@H](O)[C@H](O)[C@H]1O)c1ccccc1, the Potency was “inactive”.
In the case of C=CC/C=C\C/C=C\CCCCCCCc1cccc(O)c1C(=O)O, the Potency is reported as “inactive”.
For CC(C)(O)/C=C/CC(C)(O)C1C(O)CC2(C)C3CCC4C(C)(C)C(=O)CCC4(C)C3CCC12C (stereo unspecified), the Potency was “inactive”.
For CC(=O)O[C@@H]1C(=O)C(C)=C(CCC(C)CC(=O)O)[C@@]2(C)CCCC(C)(C)C12 (stereo partly specified), the Potency was “inactive”.
For CC(=O)OC[C@]12[C@H](OC(C)=O)[C@H](OC(=O)c3ccccc3)[C@@H]3[C@@H](OC(C)=O)[C@]1(OC3(C)C)[C@H](C)C[C@H](OC(C)=O)[C@@H]2OC(=O)c1ccccc1, the Potency was “inactive”.
In the case of Nc1nc2c(cnn2CCCc2ccc(O)cc2)c2nc(-c3ccco3)nn12, the Potency is reported as “inactive”.
For COc1cccc(C(=O)N2CCN(C(=O)COc3cccc(C)c3)CC2)c1OC, the Potency was “inactive”.
For CC(NCc1ccc(OCc2cccc(F)c2)cc1)C(N)=O (stereo unspecified), the Potency was “inactive”.
In the case of Cc1c(NC(=O)c2cccnc2)c(=O)n(-c2ccccc2)n1C, the Potency is reported as “inactive”.
In the case of C=C[C@H]1[C@H](O[C@@H]2O[C@H](CO)[C@@H](O)[C@H](O)[C@H]2O)OC=C(C(=O)OC)[C@H]1CC(=O)O, the Potency is reported as “inactive”.
With C=CC1C(OC2OC(CO)C(O)C(O)C2O)OC=C2C(=O)N3C(C(=O)O)Cc4c([nH]c5ccccc45)C3CC21 (stereo unspecified) the Potency was “inactive”.
For NC(=O)c1ncn(C2O[C@H](CO)[C@@H](O)[C@H]2O)c1N (stereo partly specified), the Potency was “inactive”.
For CC1=CC2/C=C(\C)CCC(O)C(=O)C(O)CC(=O)C23C(=O)NC(CC(C)C)C3C1C (stereo unspecified), the Potency was 10 µM (active).
